Screening results: PubChem, Broad Institute
FGF22 binding = FGF22 (human) thermal shift binding; recombinant FGF22 thermal shift, SYPRO orange fluorescence; percent of sucrose octasulfate shift, DMSO zero; activity (Tm shift, normalised), % at 9.99 µM; 340,000 tested, 1.5% active; AID 651658;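 active means mean Tm shift, scaled 0 neutral to 100 positive control, at about 1.3% or above, every replicate too, limit read from the data; inconclusive means no clear call, values can overlap the other calls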
Target sequence (Q9HCT0 whole entry, looked up): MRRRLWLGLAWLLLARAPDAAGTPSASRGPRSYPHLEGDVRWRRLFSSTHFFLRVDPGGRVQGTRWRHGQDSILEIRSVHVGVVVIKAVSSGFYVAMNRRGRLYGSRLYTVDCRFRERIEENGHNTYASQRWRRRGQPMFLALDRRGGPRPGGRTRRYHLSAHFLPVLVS
F508del corr = correctors of CFTR F508del function in bronchial epithelial cells; CFBE cells, YFP halide quenching; stimulated with forskolin plus potentiator P3; % fluorescence drop versus neutral controls; activity (quench increase), % at 7.58 µM; 350,000 tested, 0.36% active;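 active means mean added fluorescence quench of at least 8% versus neutral control, with both replicates also reaching 8%; inconclusive means only one of the mean or replicate conditions met; inactive means mean below 8% and not both replicates reaching 8%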;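 further: cells transiently co-express mutant CFTR-F508del with the halide-sensitive YFP; corrector assay measuring rescue of mutant channel to the surface after 24 h compound exposure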
Vif imaging = blocks HIV Vif function; HEK293T cells, Vif self-association by quenched fluorescence, imaging, 24 h; AID 602346; inhibition, % at 7.49 µM; 340,000 tested, 0.35% active; in the data active means inhibition above about 50%, passing the limit was not always enough; inconclusive means no clear call, values can overlap the other calls; inactive means below about 31%
Of the large screens only hits and unclear results are named; the others gave an inactive call. Shown are actives, neighbours in structure and some others; about 1.7% of the full set was active somewhere.

CC(=O)Oc1c(C)cc(Cl)cc1C(=O)Nc1ccc([N+](=O)[O-])cc1Cl	F508del corr 13.4
CC(=O)Nc1ccc(C(=O)Nc2nc(-c3cccnc3)cs2)cc1	FGF22 binding 43
Cc1cc(C(=O)Nn2c(C)nc3ccccc3c2=O)ccc1[N+](=O)[O-]	none
O=S1(=O)CCN(C(CO)c2ccccc2)CC1 (configuration not stated)	F508del corr 10
CC1(c2ccccc2)NC(=O)N(CC(=O)Nc2nc(-c3ccccn3)cs2)C1=O (configuration not stated)	none
CN1CCN(C(=O)c2cnn(-c3ccccc3)c2NC(=O)c2ccc(Br)cc2)CC1	none
COc1ccccc1C(=O)Nc1nc2cc3c(cc2s1)OCCO3	none (no result: FGF22 binding, F508del corr)
COc1ccc(OCC2CNC(=O)O2)cc1 (configuration not stated)	none (no result: F508del corr)
C[C@H](O)C#Cc1cnc2c(c1)C(=O)N([C@@H](C)CO)C[C@H](C)[C@@H](CN(C)Cc1ccccn1)O2	none (no result: Vif imaging)
O=C(Nc1ccccc1)N1CCCCN2[C@H](CO)[C@@H](c3ccc(-c4ccccc4)cc3)[C@@H]2C1	none (no result: Vif imaging)
CCOc1ncccc1C(=O)OCC(=O)NCc1cccs1	none
COc1ccc(-c2cnc3c(c2)C(=O)N([C@@H](C)CO)C[C@H](C)[C@H](CN(C)C(=O)C2CC2)O3)cc1	none (no result: FGF22 binding, Vif imaging)
CC(C)CN1CCN(Cc2ccc3ncccc3c2)CC1CCO (configuration not stated)	FGF22 binding 43.8
CC(NC(=O)COc1ccc(N(C)S(=O)(=O)c2ccccc2)cc1)c1ccccc1 (configuration not stated)	FGF22 binding 43.0
C[C@H]1CCCCO[C@@H](CN(C)CC2CCCCC2)[C@@H](C)CN([C@@H](C)CO)C(=O)c2cc(NS(C)(=O)=O)ccc2O1	none (no result: Vif imaging)
C[C@@H]1CN([C@@H](C)CO)C(=O)Cc2cc(NC(=O)C3CCCCC3)ccc2O[C@@H]1CN(C)C(=O)Nc1ccc(F)cc1	none (no result: Vif imaging)
Cc1nnc(N/N=C/c2ccccc2C(F)(F)F)n1N	none
COc1ccccc1CC(=O)Nc1ccc(NC(=O)c2cccs2)cc1	none
CCOC(=O)c1[nH]c(C)c(C(=O)Nc2cc(OC)ccc2OC)c1C	Vif imaging 53.9 (no result: FGF22 binding, F508del corr)
CC(C)NC(=O)N(C)C[C@H]1Oc2c(NC(=O)C3CC3)cccc2C(=O)N([C@@H](C)CO)C[C@@H]1C	none (no result: Vif imaging)
Cc1nc2ccccc2c(=O)n1NC(=O)c1ccc([N+](=O)[O-])cc1	FGF22 binding 43.1
C[C@@H]1CN([C@@H](C)CO)C(=O)c2cc(C#CCc3ccccc3)cnc2O[C@@H]1CN(C)Cc1cccnc1	none (no result: Vif imaging)
C[C@@H]1CCCCO[C@H](CN(C)Cc2ccc(C(F)(F)F)cc2)[C@H](C)CN([C@H](C)CO)C(=O)c2cc(NS(=O)(=O)c3ccc(F)cc3)ccc2O1	none (no result: Vif imaging)
O=C(O)CSc1ncnc2c1oc1ccccc12	none (no result: FGF22 binding, F508del corr)
CCOC(=O)COc1ccc(S(=O)(=O)c2ccc(OCC(=O)OCC)cc2)cc1	Vif imaging 120.2
Cc1ncsc1CCOC(=O)c1ccc(N2CCOCC2)c([N+](=O)[O-])c1	FGF22 binding 43.7
COc1ccc2c3c(n(C)c2c1)[C@H](CO)N(C(=O)C1CCCC1)CC31CCN(C)CC1	none (no result: Vif imaging)
Cc1ccc(OCC(=O)Nc2nnc(C3CCCO3)s2)c(Br)c1 (configuration not stated)	FGF22 binding 44
C[C@@H]1CN([C@H](C)CO)C(=O)c2cc(C3=CCCC3)cnc2O[C@H]1CN(C)C(=O)c1cccnc1	none (no result: Vif imaging)
CN(C)C(=O)C[C@@H]1C=C[C@H](NC(=O)C2CC2)[C@H](CO)O1	none (no result: Vif imaging)
CC1=Cc2ccccc2C(C#N)N1C(=O)c1ccccc1 (configuration not stated)	FGF22 binding 43.9
C=CCN(CC=C)C(=S)NC(=O)Cc1cccc2ccccc12	FGF22 binding 43
O=C(C[C@@H]1C=C[C@H](NC(=O)CCN2CCCCC2)[C@@H](CO)O1)Nc1ccc(-c2ccccc2)cc1	none (no result: Vif imaging)
C[C@@H]1CN([C@@H](C)CO)C(=O)c2cc(NC(=O)Nc3ccc(C(F)(F)F)cc3)ccc2O[C@@H](C)CCCCO[C@@H]1CN(C)Cc1ccncc1	none (no result: Vif imaging)
COc1ccc(NC(=S)Nc2ccccc2)cn1	none (no result: F508del corr)
COc1ccc(CN2CCN(C(=O)c3ccc(S(=O)(=O)NCc4ccco4)cc3)CC2)cc1	none (no result: FGF22 binding)
C[C@@H]1CN([C@@H](C)CO)C(=O)c2cc(-c3cccc(C#N)c3)cnc2O[C@@H]1CN(C)Cc1cccnc1	none (no result: Vif imaging)
O=C(O)C1Cc2ccccc2CN1C(=O)COc1ccc(Cl)cc1 (configuration not stated)	FGF22 binding 43.3 (no result: Vif imaging)
CCCC(=O)Oc1ccc2c(C)cc(=O)oc2c1	none (no result: F508del corr)
O=C(c1ccc(S(=O)(=O)NCc2ccco2)cc1)N1CCN(Cc2ccccc2)CC1	FGF22 binding 43.8
